# Assay outcomes as filed in PubChem.
# This is a sample that favours compounds with a hit; in the whole collection about 2.1% have one here.
# TDP43 rescue – rescues yeast growth from TDP-43 toxicity; TDP-43 expressing yeast growth rescue, BacTiter-Glo, 24 h; Potency, µM (top dose mostly 46.1 µM), without a hit: top-dose growth rescue (activation), usual class: activators; actives 1.8% (n = 410,000); AID 652104; also: % of control where 0% means no effect; nearly all actives have a fitted effect of over 50% in size
#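 Galactose-induced TDP-43 yeast, OD600=0.02, compound pinned; 24 hr, 30 deg C; BacTiter-Glo luminescence for growth. Inhibitors of TDP-43 toxicity read as activators.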
# TSG101-PTAP inh – blocks PTAP/TSG101 interaction to inhibit HIV-1 budding; Q99816; Fluorescence polarization, FITC-PTAP peptide / Tsg101 binding; Potency, µM (titrated, usually from 115 µM), for inactives: at the top dose activity change, negative = inhibition, most hits filed as inhibitors; 340,000 tested, under 10 active; AID 493005; active = well fitted inhibition curve with a large enough effect in the main read-out, with a control signal flat, not every such curve was filed as active; inconclusive = small, poorly fitted or top-dose-only effect, or effect the other way, or a change in a side signal; inactive = no such curve, though single readings can be large or run the other way; also: % of control where 0% means no effect
# Target sequence (Q99816 whole entry, looked up): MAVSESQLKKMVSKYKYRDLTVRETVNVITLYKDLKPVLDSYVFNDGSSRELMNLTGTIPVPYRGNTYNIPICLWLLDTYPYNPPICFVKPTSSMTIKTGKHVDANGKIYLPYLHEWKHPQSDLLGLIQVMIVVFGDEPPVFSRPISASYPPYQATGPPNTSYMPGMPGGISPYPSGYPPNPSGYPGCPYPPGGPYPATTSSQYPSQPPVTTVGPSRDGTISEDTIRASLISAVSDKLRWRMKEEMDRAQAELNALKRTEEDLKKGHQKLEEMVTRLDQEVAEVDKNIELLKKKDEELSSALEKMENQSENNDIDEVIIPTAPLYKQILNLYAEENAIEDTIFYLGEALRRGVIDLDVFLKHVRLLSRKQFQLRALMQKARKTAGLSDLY
#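 FP read-out: FITC-PTAP peptide, 50 nM final, binding Tsg101 binding domain, 10 uM final; 20 min, r.t.; 10 mM HEPES pH 7.5, 0.15 M NaCl, 0.01% Tween 20, 3 mM EDTA, 0.1 mM TCEP.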
# FUS yeast rescue – rescues growth of FUS-expressing yeast. S. cerevisiae FUS-expressing, growth rescue, OD600, 24 h. Potency, µM (top dose mostly 76.6 µM), most hits filed as activators. actives 0.24% (n = 390,000). AID 1347120;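 also: plate controls were DMSO vehicle for no effect and reference control for full effect; nearly all actives have a fitted effect of over 55% in size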
#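 FUS-expressing yeast, raffinose-pregrown, induced in 2% galactose minimal medium at OD 0.005; compounds in a dilution series, 24hr at 30C. Growth restoration read as absorbance at 600 nm. CP55940 positive control, DMSO negative.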
# Abeta yeast res – A-beta toxicity reversal in yeast; yeast expressing A-beta42, growth rescue, OD600, 48 h; response scale: 0% DMSO, 100% iron-clioquinol control; actives 0.063% (n = 410,000); Potency, µM (series often up to 46.1 µM), most hits filed as activators; also: nearly all actives have a fitted effect of over 55% in size
#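 Growth rescue measured by 600 nm absorbance after 48 h yeast culture at 30 C with compound. Values normalized between DMSO and an equimolar ferric chloride plus clioquinol control.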
# aSyn yeast inh – rescues yeast growth from alpha-synuclein toxicity; AID 652106; actives 0.14% (n = 370,000); Potency, µM (series often up to 46.1 µM), for inactives: top-dose growth rescue (activation), hits mostly activators; Yeast expressing alpha-synuclein, growth rescue, BacTiter-Glo, 24 h; also: % of control where 0% means no effect; nearly all actives have a fitted effect of over 65% in size
#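 Galactose-induced alpha-syn yeast (OD600=0.02, raffinose-pregrown) + pinned cpd, 24 hr, 30 deg C; growth by BacTiter-Glo luminescence. Growth restoration scores as activation.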
# * = called active by the depositor; i = inactive; u = inconclusive; x = no result shown; [ ] = remark or other dose. Unless noted, calls follow the shape of the dose curve; as a rule, active = well fitted curve in the direction sought with a large enough effect; inconclusive = small, poorly fitted or top-dose-only effect, or another doubt; inactive = no such curve, though single readings can be large; an effect the other way counts as inactive or inconclusive. Potency is read from the fitted curve at half-maximal effect.
SMILES,TDP43 rescue,TSG101-PTAP inh,FUS yeast rescue,Abeta yeast res,aSyn yeast inh
COc1ccc(S(=O)(=O)Nc2ccc3oc(C)c(C(=O)O)c3c2)cc1,3%,-7%,i,u,4%
COc1cc(/C=C2\C(=O)ON=C2c2ccccc2)cc(Br)c1O,11µM*,22%,i,i,29%
COc1cccc(C2=C(C(C)=O)Sc3nnc(C4CCCCC4)n3N2C(C)=O)c1,u,x,i,i,x
O=C(CN1CCN(C(=O)c2c(F)cccc2F)CC1)Nc1ccccc1C(F)(F)F,16µM*,-3%,i,i,8%
C=CC(=O)NC1CCCCN(C(C)C)C1=O (centres undefined),x,x,i,x,x
CCN(CC)C(=O)CC[C@H]1CC[C@]2(CCCN(Cc3nccn3C)C2)O1,x,x,i,x,x
C[C@H](CO)N1C[C@H](C)[C@@H](CN(C)S(=O)(=O)c2cccs2)Oc2ccc(NC(=O)Nc3ccc(C(F)(F)F)cc3)cc2C1=O,4%,0%,i,i,1%
COc1ccc2nc3cccc(OC)c3nc2c1,22µM*,-6%,i,u,6%
CCc1ccc(NC(=O)CC2C(=O)N(c3cccc(OC)c3)C(=O)N2Cc2ccc(F)cc2)cc1 (centres undefined),19%,x,i,i,x
Cc1cccc(C(=O)NCC(c2ccco2)S(=O)(=O)c2cccs2)c1 (centres undefined),0%,x,i,i,x
Cn1nc(C(=O)NCc2ccc(F)cc2)c2c1-c1ccccc1S(=O)(=O)C2,10%,-3%,u,i,1%
CC(=O)Nc1cccc(-c2nc3ccc(NC(C)=O)cc3s2)c1,0%,-8%,i,i,-6%
CC(C)(C)C1=NN=C2c3ccccc3C(=O)C21 (centres undefined),16µM*,-3%,i,i,-15%
COc1ccc(OC)c(C2CC(=O)N(c3cccc(C)c3)C3=C2C(=O)OC3)c1 (centres undefined),15%,x,i,i,x
COc1ccccc1C(=O)Nc1nnc(SCc2cc(=O)c3cc(Cl)ccc3[nH]2)s1,6%,x,i,i,x
O=C(OCCN1C(=O)c2ccccc2C1=O)c1cc(=O)[nH]c2ccccc12,18%,-9%,i,i,2%
Cc1ccc(Cc2c(-c3ccccc3)nc3ccc(Br)cn23)cc1,22µM*,x,i,i,18%
COc1ccc(COC(=O)C2CCN(S(=O)(=O)c3ccc(F)cc3)CC2)cc1,-5%,-7%,i,i,-6%
CC12CCC(C(=O)Nc3ccc(Cl)cc3)([C@H](Br)C1=O)C2(C)C (some centres undefined),u,-4%,i,u,21%
CSc1ccccc1C(=O)NC1CCCN(c2ccc(C(F)(F)F)cn2)C1 (centres undefined),u,-8%,i,22µM*,-1%
O=C(Cn1cc(SCc2cccc(Cl)c2)c2ccccc21)N1CCOCC1,35µM*,3%,u,u,u
COc1ccc(S(=O)(=O)NCCSCc2ccccc2C)cc1Br,16µM*,-4%,i,i,u
CC1CCCCC1NC(=S)Nc1ccc(SC(F)F)cc1 (centres undefined),20µM*,-13%,i,u,-29%
CCOc1ccccc1/C=C(/NC(=O)c1ccccc1)C(=O)N1CCCCC1,-5%,0%,i,i,-3%
Cc1nn(-c2ccccc2)c(Cl)c1CN(C(=O)CCl)c1ccc(Cl)cc1,20µM*,-3%,x,i,-35%
SMILES,TDP43 rescue,TSG101-PTAP inh,FUS yeast rescue,Abeta yeast res,aSyn yeast inh
COc1ccc(CC(=O)N2CCN=C2SCc2ccc([N+](=O)[O-])cc2)cc1,7.9µM*,1%,i,i,-9%
Cc1[nH]n(-c2ccccc2)c(=O)c1C=Nc1cccc2cccnc12,22µM*,-5%,x,i,-2%
O=S(=O)(NCc1ccc2c(c1)OCO2)c1ccc(Cl)s1,11µM*,0%,i,i,9%
O=C(C1CCN(S(=O)(=O)c2ccc3ccccc3c2)CC1)N1CCN(c2ncccn2)CC1,20µM*,-5%,i,i,7%
CCOC(=O)CC[C@H]1CC[C@]2(CCCN(C(=O)c3ccccc3)C2)O1,x,x,i,x,x
CCN(CC)C(=O)CC[C@H]1CC[C@]2(CCCN(S(=O)(=O)c3ccccc3)C2)O1,x,x,i,x,x
O=S(=O)(Nc1cc(Br)cc2cccnc12)c1cccc2ccccc12,x,x,x,x,25µM*
COC(=O)[C@H]1C[C@@]2(C#N)c3ccccc3N(C(=O)OC(C)(C)C)[C@H]2N1C(=O)OC(C)(C)C,x,x,i,x,x
Cc1ccccc1CS(=O)(=O)c1ncc(Cl)c(C(=O)Nc2ccc(F)cc2)n1,11µM*,-1%,i,i,-1%
CCCCc1nn2c(C)c(-c3ccc(OCC)cc3)nc2s1,22µM*,x,i,i,x
Cc1ccc(S(=O)(=O)Nc2cccc3cccnc23)c([N+](=O)[O-])c1,7.9µM*,-7%,i,i,18µM*
COc1ccccc1OCC(=O)N/N=C/C=C/c1ccc([N+](=O)[O-])o1,13µM*,-1%,x,i,u
COc1ccccc1NC(=S)N1CCN(c2cccc(C)c2C)CC1,18µM*,-7%,i,u,0%
O=C(NCc1ccccc1)c1ccccc1,19%,1%,i,i,1%
CCC(=O)c1ccc(OCc2ccccc2)c(OC)c1,11µM*,-1%,i,i,10%
COc1cc(OC)c(C#N)c(S(=O)(=O)Cc2ccccc2)c1,-7%,-5%,i,i,0%
N#Cc1cnc(SCC(=O)c2ccccc2)nc1N,21%,-6%,i,i,0%
CCOC(=O)Cc1nnc(-c2ccccc2)o1,-7%,-2%,i,i,-4%
CC(NS(=O)(=O)OCC(Cl)(Cl)Cl)c1ccc(Br)cc1 (centres undefined),35µM*,-1%,i,i,-1%
CC(/C=N/NC(=O)c1cc(-c2ccncc2)nc2ccccc12)=C\c1ccco1,-5%,x,28µM*,i,12%
Cc1ccc(O)c(NC(=O)C2CC(c3c(F)cccc3Cl)=NO2)c1 (centres undefined),3.5µM*,2%,i,i,x
Cc1ccc2nc(CN3CCN(S(=O)(=O)c4ccc(F)cc4)CC3)oc2c1,16µM*,x,i,i,x
O=[N+]([O-])c1ccc(Nc2nccc(Cl)n2)cc1,5.6µM*,-1%,i,i,3%
CCOc1ccc(-n2c(SCC(=O)N3CCCCCC3)nc3c([nH]c4ccccc43)c2=O)cc1,0%,x,i,i,-5%
COc1ccc(-c2nn(-c3ccccc3)cc2C(=O)Nc2ccc(C(=O)O)cc2)cc1OC,0%,-3%,i,i,0%
CCSC1=NCCN1C(=O)Cc1ccc(-c2ccccc2)cc1,14µM*,-1%,i,i,5%
